Structures are written as SMILES. “And” between values parts separate entries of the source, which are not always exact repeats. Equal values may be shown once. About 2,600 (16%) of roughly 16,000 compounds were called active. Not shown: some 20% with an inconclusive outcome. A selection follows. Values without a mark were called inactive. The call rests on the fitted dose curve; in most records, active means well fitted curve in the direction sought with a large enough effect; inconclusive means small, poorly fitted or top-dose-only effect, or effect the other way; inactive means no such curve, though single readings can be large or run the other way.
On the % scale 0 is the no-effect control and ±100 the full control effect.

Sequence of Cytochrome P450 2D6 (Homo sapiens) (P10635 whole entry, looked up): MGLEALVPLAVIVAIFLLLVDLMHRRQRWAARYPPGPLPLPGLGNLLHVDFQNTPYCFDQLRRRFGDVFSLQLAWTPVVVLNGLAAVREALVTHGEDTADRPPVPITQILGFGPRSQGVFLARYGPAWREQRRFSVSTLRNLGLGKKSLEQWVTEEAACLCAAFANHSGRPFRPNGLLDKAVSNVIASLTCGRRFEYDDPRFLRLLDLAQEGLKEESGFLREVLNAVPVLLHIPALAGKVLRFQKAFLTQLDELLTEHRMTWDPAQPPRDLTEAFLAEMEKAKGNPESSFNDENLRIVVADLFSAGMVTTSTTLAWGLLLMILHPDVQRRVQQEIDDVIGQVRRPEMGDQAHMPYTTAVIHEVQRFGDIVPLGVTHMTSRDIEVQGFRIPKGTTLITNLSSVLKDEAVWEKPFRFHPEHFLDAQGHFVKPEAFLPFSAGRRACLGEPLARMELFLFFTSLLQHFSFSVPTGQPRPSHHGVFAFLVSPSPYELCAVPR

This experiment has as its target Cytochrome P450 2D6 (Homo sapiens) (UniProt P10635). Kind of experiment: Cytochrome panel assay with activity outcomes. As to conditions: recombinant CYP, pro-luciferin dealkylation, luminescence, p450-cyp2d6; series mostly up to 57.1 µM; activity, negative = inhibition: at the top concentration.
As to `Cc1cccc(N(CC(=O)NC2CCCC2)C(=O)c2cc3cc4cccc(C)c4nc3s2)c1C`, the “activity, negative = inhibition” value is -13%.

Turning to `COc1ccc(CNc2ncnc3ccc(-c4cccc(C#N)c4)cc23)c(OC)c1`, the “activity, negative = inhibition” value was -10%.

As to `COCC(=O)O[C@]1(CCN(C)CCCc2nc3ccccc3[nH]2)CCc2cc(F)ccc2[C@@H]1C(C)C`, the AC50 was 0.316 µM (active).

In the case of `CCCCN1CCC(n2c(=O)[nH]c3ccccc32)CC1`, the AC50 was 3.16 µM (active).

Regarding `O=[N+]([O-])c1ccc(N2CCN(Cc3ccccc3)CC2)c(S(=O)(=O)N2CCOCC2)c1`, the “activity, negative = inhibition” value was -18.2%.

Regarding `Cc1cccc(OCCn2c(-c3ccco3)nc3ccccc32)c1`, the AC50 is 5.01 µM (active).

With `CCC(C)C(NS(=O)(=O)c1ccc(C)cc1)C(=O)Oc1ccc2c3c(c(=O)oc2c1)CCC3` (configuration not stated), the “activity, negative = inhibition” value is -13.9%.

In the case of `COc1ccc(C(=O)N2CCC3(CC2)CN(C(=O)NC(C)C)C3)cc1`, the “activity, negative = inhibition” value is -1.29%.

`CCn1c(Cc2ccccc2)nnc1SCC(=O)NC(C)(C)C`: the “activity, negative = inhibition” value is 1.85%.

As to `CCC(=O)NC(NC(=O)CC)C(Cl)Cl`, the “activity, negative = inhibition” value is 6.76%.

On to `COc1ccccc1CN1CC[C@@]2(CCCN(S(C)(=O)=O)C2)C1`, for which the AC50 was 0.316 µM (active).

Turning to `Cc1ccc2nc(NC(=O)COC(=O)CSc3nc(C)cc(C)n3)sc2c1`, the “activity, negative = inhibition” value was -23.1%.

For the compound `Cc1cc(CSc2ccccc2)ccc1NC(=O)COc1ccccc1`, the “activity, negative = inhibition” value is -20.7%.

On to `COc1ccc(-n2c(=O)c(C)nc3cnc(OC)nc32)cc1`, for which the “activity, negative = inhibition” value was 6.93%.

As to `Cc1ccc(CS(=O)(=O)CCC(=O)NCCCN2CCCC2)cc1`, the “activity, negative = inhibition” value was -24.2%.

As to `Cc1cc(NC(=O)c2c([N+](=O)[O-])cnn2C)no1`, the “activity, negative = inhibition” value is 20.4%.

With `Cc1ccn2c(NC(=O)c3ccccc3)c(-c3cccs3)nc2c1`, the “activity, negative = inhibition” value is -21.6%.

`COc1ccc(-c2nc3cnc(OC)nc3n(Cc3cccc(OC)c3)c2=O)cc1`: the “activity, negative = inhibition” value was 1.59%.

Take `c1ccc(SC(Sc2ccccc2)c2ccc3c(c2)OCO3)cc1`: the AC50 is 3.16 µM (active).

In the case of `Cc1nc(NC(=O)c2ccccc2)sc1-c1csc(Nc2ccc(F)cc2)n1`, the “activity, negative = inhibition” value is -28.9%.

Consider `CCCN(CCc1ccccc1)[C@H]1CCc2c(O)cccc2C1`, for which the AC50 (in general, the concentration giving half of the maximal activity seen) is 0.501 µM (active).

Take `COc1ccc2nc(N3C(=O)CC(Cc4ccc(Cl)cc4)C3=O)sc2c1` (configuration not stated): the “activity, negative = inhibition” value was -13.6%.

As to `O=C(Oc1c(Br)cc(C(=S)N2CCOCC2)cc1Br)c1ccc(Cl)cc1`, the “activity, negative = inhibition” value is -11.2%.

`CO[C@H]1COC(=O)C/C=C\[C@@H](C)COC(=O)[C@@H](CCSC)NC(=O)C/C=C\[C@@H]1C`: the activity, negative = inhibition is 14% [at 11.4 µM] and 6.2% [at 11.4 µM].

For `COc1cccc2cc(NC(=O)C3CCCCC3)c(=O)oc12`, the “activity, negative = inhibition” value was 5.46%.

As to `CC(C)CCOc1ccc(NC(=O)C2OC3OC(C)(C)OC3C3OC(C)(C)OC23)cc1` (configuration not stated), the “activity, negative = inhibition” value was 0.481%.

Take `CC1(C)CC(=O)C2=C(C1)Nc1cc3c(cc1C2c1ccc(F)cc1)OCO3` (configuration not stated): the AC50 is 7.08 µM (active).

As for `CCOc1ccc(-c2nnc3ccc(SC)nn23)cc1`, the “activity, negative = inhibition” value was -16.4%.

As to `COc1cc(/C=N\NC(=O)C2C(=O)NCC2c2ccccc2)cc(OC)c1O` (configuration not stated), the “activity, negative = inhibition” value is 0.0367%.

Consider `C#C[C@]1(O)CC[C@@H]2[C@H]3CCc4cc(OC)ccc4[C@@H]3CC[C@@]21C`, for which the activity, negative = inhibition was 0.842% [at 25.6 µM].

Regarding `O=C(O)C1CCC(=O)N(C2CC2)C1c1ccccc1` (configuration not stated), the “activity, negative = inhibition” value was 21.6%.

`Cc1nonc1NCn1nnc2ccccc21`: the “activity, negative = inhibition” value was 8.37%.

Turning to `O=C(OC1CCN(c2ncc(C(F)(F)F)cc2Cl)CC1)c1cccc(C(F)(F)F)c1`, the “activity, negative = inhibition” value is -3.01%.

Regarding `Cc1ccc(OCC(=O)NNC(=O)C2CCN(c3ncccn3)CC2)cc1`, the “activity, negative = inhibition” value is -28%.

Take `CN1C(=O)C(CC(N)=O)N(NC(=O)c2ccc(Cl)cc2)C1=S` (configuration not stated): the “activity, negative = inhibition” value is 6.45%.

Consider `CN1CCN(c2ncc3nc(CCc4ccccc4)c(=O)n(C)c3n2)CC1`, for which the “activity, negative = inhibition” value is -8.43%.

With `Cc1cc(C)c(-c2cc([C@H](C)O/N=C\[C@@H](C)[C@H](OCc3ccccc3)C(C)C)on2)c(C)c1`, the activity, negative = inhibition is -7.16% [at 11.4 µM].

Take `COc1ccc(S(=O)(=O)N2CC3CCCN3c3ccc(C(F)(F)F)cc32)cc1` (configuration not stated): the “activity, negative = inhibition” value is -19.1%.

Regarding `C/C(CCN1CCc2nc(-c3ccccc3)c(-c3ccccc3)cc2C1)=N\O[C@@H](C)c1cc(-c2c(C)cc(C)cc2C)no1`, the “activity, negative = inhibition” value is 8.64% [at 11.4 µM].

As to `O=C(Nc1cccc(-c2cn3cccnc3n2)c1)c1ccco1`, the “activity, negative = inhibition” value is -3.97%.

`O=C1CC(c2ccc3c(c2)OCO3)CN1` (configuration not stated): the “activity, negative = inhibition” value is -9.95%.

With `CN1CCCC2(CCN(C(=O)c3cc(C(F)(F)F)cc(C(F)(F)F)c3)CC2)C1`, the “activity, negative = inhibition” value was -5.92%.

In the case of `c1ccc(-c2ccc(C3=Nn4c(Cn5nnc6ccccc65)nnc4SC3)cc2)cc1`, the “activity, negative = inhibition” value is -6.94%.

Turning to `CCOC(=O)C1=C(c2ccccc2)N=c2s/c(=C\c3cc(OC)c(OC)c(OC)c3)c(=O)n2C1c1cccs1` (configuration not stated), the “activity, negative = inhibition” value was 24.8%.

As to `CCn1c(=O)cc(OCC(=O)Nc2cccnc2)c2ccccc21`, the AC50 was 6.31 µM (active).

Take `CC1(C)Cc2c(sc3nc(SCC(=O)NCc4ccccc4)n(-c4ccccc4)c(=O)c23)CS1`: the AC50 was 3.55 µM (active).

For the compound `Cc1cc(C)cc(-n2c(O)c(C=NC3CCS(=O)(=O)C3)c3ccccc3c2=O)c1` (configuration not stated), the “activity, negative = inhibition” value was 15.4%.

Regarding `CCn1c(O)c(/C=C2\C=Nc3ccccc32)sc1=Nc1ccc(C)cc1`, the “activity, negative = inhibition” value was -22%.

For `Cc1nn(-c2ccccc2)c(-c2ccccc2)c1C(=O)O`, the “activity, negative = inhibition” value was -6.28%.

On to `O=C(Nc1ccccc1C(=O)NCC1CCCO1)c1ccc(Cl)cc1Cl` (configuration not stated), for which the “activity, negative = inhibition” value is -8.86%.

As for `Cc1cccc(Cc2c(C)nc3nc(SCC(=O)NCc4ccco4)nn3c2C)c1`, the “activity, negative = inhibition” value is -28.1%.

As for `CCOC(=O)Nc1ccc(C)cc1NC(=O)OCC`, the “activity, negative = inhibition” value was 10.5%.

Values taken from PubChem BioAssay AID1851 (National Center for Advancing Translational Sciences (NCATS), 2009).
